Source: PubChem (several laboratories)
HIF act – HIF pathway transcriptional activators, primary screen, cell-based, U2OS HRE-luciferase, luminescence. U2OS HRE-luciferase reporter; normalized: DMSO 0%, desferrioxamine 100%. activation, % at 7.5 µM (by protocol). 0.32% of 300,000 active;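 active = mean activation of at least 10% of the iron chelator positive control signal, with at least half of replicates also reaching 10%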
CHT PAM – CHT positive allosteric modulators, primary screen, cell-based, membrane potential dye, choline EC20 | High affinity choline transporter 1 (Homo sapiens), Q9GZV3 | CHT-expressing cells; active compounds read high; LV-AA mutant CHT in HEK293 cells | B-score at 10 µM | 0.49% of 310,000 active | AID 488977, 2010;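 active = initial fluorescence not abnormally high and integrated response B-score, plate-corrected, over 3 SD above library mean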
Target sequence (Q9GZV3 whole entry, looked up): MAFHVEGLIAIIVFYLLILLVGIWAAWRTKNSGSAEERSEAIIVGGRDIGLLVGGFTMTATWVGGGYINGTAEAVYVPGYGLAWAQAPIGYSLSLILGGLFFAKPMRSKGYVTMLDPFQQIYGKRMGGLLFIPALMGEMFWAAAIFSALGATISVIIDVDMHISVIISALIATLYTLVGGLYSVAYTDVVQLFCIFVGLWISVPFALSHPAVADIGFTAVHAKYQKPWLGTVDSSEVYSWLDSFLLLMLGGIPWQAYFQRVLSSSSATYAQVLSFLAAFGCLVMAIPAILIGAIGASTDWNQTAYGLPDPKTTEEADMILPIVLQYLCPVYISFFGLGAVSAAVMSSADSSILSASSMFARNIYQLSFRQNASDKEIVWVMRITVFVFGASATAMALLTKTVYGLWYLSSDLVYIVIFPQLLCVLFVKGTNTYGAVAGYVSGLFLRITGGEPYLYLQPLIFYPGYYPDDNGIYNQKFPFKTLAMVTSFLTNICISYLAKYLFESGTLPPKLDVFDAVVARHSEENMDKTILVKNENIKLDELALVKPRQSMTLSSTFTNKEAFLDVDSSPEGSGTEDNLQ
VLA-4 inh – inhibition in human VLA-4 binding assay, primary screen, VLA-4 allosteric modulator project, MLPCN library, flow cytometry, VLA-4 expressing cells; 0.2% of 330,000 active; Integrin alpha-4 (Homo sapiens), P13612; AID 2557, 2010; ligand binding flow cytometry; inhibition, % (about 7 µM as worked out from the volumes in the protocol); in the data active = inhibition above about 50%
AI-2 QS modul – Vibrio harveyi AI-2 quorum sensing modulators, primary screen, JMH597 strain, luminescence/OD600 ratio | Vibrio harveyi JMH597 AI-2 luminescence/OD600 ratio, 9 h; active compounds read low; strain lacks LuxN and CqsS sensors; 0 = neutral-control median | activity change, % at 7.5 µM | 0.4% of 300,000 active; in the data active = activity change below about -75%, passing the limit was not always enough;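 also: luminescence divided by OD600 gain over 9 h not by final OD600 alone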
CHT block – inhibitors of human choline transporter CHT; AID 488975, 2010; B-score at 10 µM; High affinity choline transporter 1 (Homo sapiens), Q9GZV3; CHT-expressing cells, membrane potential dye, choline response; active compounds read low; 0.86% of 310,000 active;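 active = B-score over 3 SD under the library average, and starting fluorescence ratio not unusually high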;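 also: choline stimulus applied at its EC90 after an EC20 pre-addition; B-score computed on integrated fluorescence ratio after choline addition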
Platelet DG rel – inhibitors of platelet dense granule secretion, primary screen, cell-based, MLPCN, human platelets. human platelet-rich plasma, SFLLRN dense granule ATP release, luminescence. 0.22% of 300,000 active. inhibition, %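 (compounds screened at 7.5 µM in platelet-rich plasma)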. AID 1663, 2009;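 active = mean replicate score, as percent of positive control, at or above 50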
CHT act confirm – CHT activators, confirmation, cell-based, membrane potential dye, duplicate | shares compounds with CHT PAM | CHT-expressing cells, membrane potential dye fluorescence (FDSS); % of choline EC20–EC90 response window; HEK293 expressing CHT LV-AA mutant; choline added at its EC20 | activation, % at 10 µM | 91% of 2,500 active | AID 504833, 2011;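 active = primary screen active, with duplicate mean activation above negative control mean plus 3 SD, cut at about 11% in these data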
HEK293 MP dye – membrane potential response in parental HEK293 cells, counter-screen for CHT activator project, cell-based, membrane potential dye. ratio readout change at 10 µM, hits read low. 62% of 2,500 active. membrane potential dye fluorescence (FDSS); measured after EC20 choline addition. AID 623908, 2012. shares compounds with CHT PAM;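 active = duplicate-averaged ratio beyond 3 SD from buffer wells, up or down, though filed actives are nearly all decreases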
* hit, by the source's call; i = inactive; · = not tested or not shown. Shown are actives, neighbours in structure and some others; about 2.2% of the full set was active somewhere.

SMILES	HIF act	CHT PAM	VLA-4 inh	AI-2 QS modul	CHT block	Platelet DG rel	CHT act confirm	HEK293 MP dye
Cc1ccn2c(Nc3ccc4c(c3)OCO4)c(-c3ccccn3)nc2c1	3	6.3*	i	20	i	10	51*	i
O=C(Nc1ccc(N2CCCCCC2)cc1)c1ccccc1Cl	8	i	9	-64	i	0	·	·
CC(C)C(CCNCc1ccccn1)c1ccc(Cl)cc1 (stereo not drawn)	1	6.7*	8	19	i	1	17*	i
COc1ccccc1C(O)c1nccn1C (stereo not drawn)	0	i	11	6	i	2	·	·
Cc1noc(C)c1COc1ccc(C(=O)N2CCN(c3ccccn3)CC2)cc1	0	i	1	37	i	-21	·	·
COc1cc(Nc2c3c(nc4ccccc24)CCC3)cc(OC)c1OC	1	i	2	23	i	-13	36*	-36*
COc1ccc(C(=O)NCCCN2CCOCC2)cc1OC	0	i	-5	-3	i	19	·	·
O=C(NCc1cccnc1)/C(=C\c1ccc(-c2ccc(Cl)c(Cl)c2)o1)S(=O)(=O)c1ccccc1	-6	6.7*	9	-2	i	2	14*	i
OCCN(CCCn1c(-c2ccncc2)nc2ccccc21)c1nc(CN2CCCCC2)cs1	0	i	9	-1	i	-2	60*	-44*
Cc1cc(N2CCOCC2)nc(N2CCOCC2)n1	0	i	-13	17	i	1	76*	-40*
Cc1ccc(OCc2nc(C#N)c(NCc3ccc4c(c3)OCO4)o2)cc1	-30	7.5*	0	-4	i	0	30*	i
Cn1c(-c2sccc2OCc2ccccc2)n[nH]c1=S	1	i	-37	21	i	-3	·	·
COC(=O)c1cc2c(ccn2-c2ccc(F)cc2)n1CC(C)C	2	i	2	25	i	1	24*	i
CCOC(=O)c1cn(CC)c2cc(Cl)c([N+](=O)[O-])cc2c1=O	0	7.5*	9	1	i	15	46*	-49*
CN(C)S(=O)(=O)c1cccc(C(=O)OCC(=O)c2ccc3c(c2)NC(=O)CO3)c1	0	i	8	-53	i	-3	·	·
CCSc1nnc(NC(=O)c2nc3nc(C)cc(C)n3n2)s1	-1	6.3*	8	21	i	6	48*	-41*
Nc1ccc(C(=O)OCc2ccncc2)cc1[N+](=O)[O-]	0	i	-5	4	i	3	35*	-31*
COc1cccc(NC(=O)COC(=O)C2CC2)c1	·	·	-8	·	·	·	·	·
CCOc1ccc(-n2c(-c3ccccc3)c[n+]3c2CCCCC3)cc1	0	13*	7	34	i	0	44*	i
Cc1ccc(C)c(N2CCN(C3CCCCC3NS(=O)(=O)c3ccccc3)CC2)c1 (stereo not drawn)	·	6.3*	7	41	i	-3	16*	i
CN1CCc2c(sc3nc(SCC(N)=O)n(-c4ccccc4)c(=O)c23)C1	0	i	-10	2	i	1	40*	-34*
CC(C)NC(=O)CN1CCC(c2nc3ccccc3[nH]2)CC1	1	i	-3	4	i	-7	·	·
OCCN1CCN(c2ncnc3ccc(Br)cc23)CC1	2	13*	-17	5	i	-18	38*	-30*
c1ccc2c(c1)ccc1ncccc12	1	i	4	14	i	12	·	·
CC(C)C1Oc2ccccc2N(CC(=O)NC2CCCCC2)C1=O (stereo not drawn)	0	i	8	16	i	-4	9.8*	i
SMILES	HIF act	CHT PAM	VLA-4 inh	AI-2 QS modul	CHT block	Platelet DG rel	CHT act confirm	HEK293 MP dye
O=[N+]([O-])c1ccc(N/N=C/C=C/c2ccco2)cc1	·	8.1*	-34	-35	i	·	12*	i
Cc1ccc(S(=O)(=O)c2cn(C)c3cc(N4CCOCC4)c(F)cc3c2=O)cc1	0	i	3	27	i	-1	·	·
O=C(COc1ccccc1)NCC(c1ccco1)N1CCN(c2ccccc2)CC1 (stereo not drawn)	0	8*	7	1	i	4	45*	i
Cn1ncc(Br)c1NC(=O)Nc1ccccc1	2	i	5	-9	i	1	·	·
O=C(Nc1ccncc1)c1cc2ccccc2cc1O	4	i	7	15	i	31	·	·
CC[N+](CC)(CC)CCOc1cccc(OCC[N+](CC)(CC)CC)c1OCC[N+](CC)(CC)CC	·	11*	1	·	i	·	72*	-93*
O=C(COc1ccccc1)NNC(=O)COc1ccc([N+](=O)[O-])cc1	0	i	2	-10	i	-5	·	·
Fc1cccc(CSc2nc3ccncc3[nH]2)c1	3	i	5	-25	i	3	·	·
CCOC(=O)c1c(NC(=O)CC)sc2c1CCN(Cc1ccccc1)C2	0	i	-13	2	i	3	·	·
COCCCN=C1NN=C(c2cc(C)n(-c3ccccc3)c2C)CS1	0	i	-3	14	i	0	·	·
Cc1cccc(NC(=S)NC2CCSc3ccccc32)c1 (stereo not drawn)	1	i	0	-5	i	-4	·	·
COc1ccc(S(=O)(=O)Cc2ccc(C(=O)N3CCN(c4cccc(C)c4C)CC3)o2)cc1	·	i	6	6	i	2	·	·
